According to paper PMC7862700, “An all-to-all approach to the identification of sequence-specific readers for epigenetic DNA modifications on cytosine”:

Key:
Assay in all cases: DAPPL (digital affinity profiling via proximity ligation, sequencing); 10 mM Tris-HCl pH 7.5, 50 mM NaCl, 1 mM DTT, 4% glycerol, room temperature, 30 min; GST-TFs on glutathione beads, 16-mer random dsDNA library, 0.1% formaldehyde crosslink after washing; high values mean tight binding
FLI1 = molecular target: T1, FLI1 (Homo sapiens, UniProt Q01543 1-452); conditions: protein: recombinant; tags: N-terminal GST; dsDNA, one strand shown
T1 sequence: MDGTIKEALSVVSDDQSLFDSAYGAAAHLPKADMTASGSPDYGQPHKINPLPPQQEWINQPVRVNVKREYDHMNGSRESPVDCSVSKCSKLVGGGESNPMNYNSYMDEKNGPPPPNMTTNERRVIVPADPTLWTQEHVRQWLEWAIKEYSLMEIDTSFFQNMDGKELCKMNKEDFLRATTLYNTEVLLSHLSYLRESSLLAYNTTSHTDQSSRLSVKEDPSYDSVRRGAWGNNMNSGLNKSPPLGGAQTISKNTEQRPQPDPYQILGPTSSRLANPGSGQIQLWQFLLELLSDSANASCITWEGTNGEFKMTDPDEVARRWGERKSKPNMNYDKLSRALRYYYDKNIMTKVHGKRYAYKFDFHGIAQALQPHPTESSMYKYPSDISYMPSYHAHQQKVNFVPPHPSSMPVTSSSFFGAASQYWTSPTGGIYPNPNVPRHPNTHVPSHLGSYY
How it was run: (§1)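 A tag-only sample was pooled with DNA-barcoded human transcription factors that had been expressed in yeast as GST fusions and captured on glutathione beads. The pools were incubated for 30 min at room temperature with 200 nmole of a random double-stranded 16-mer DNA library in Tris/NaCl/DTT/glycerol buffer, then washed, crosslinked with 0.1% formaldehyde, proximity-ligated (BsaI/T4 ligase, 1 h, 37 °C), PCR-amplified and sequenced on an Illumina NextSeq500. Binding signal is each hexamer's read frequency for a factor divided by its frequency for the tag-only sample.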

ELK1 = molecular target: T2, ELK1 (Homo sapiens, UniProt P19419 1-428); conditions: protein: recombinant; tags: N-terminal GST; dsDNA, one strand shown
T2 sequence: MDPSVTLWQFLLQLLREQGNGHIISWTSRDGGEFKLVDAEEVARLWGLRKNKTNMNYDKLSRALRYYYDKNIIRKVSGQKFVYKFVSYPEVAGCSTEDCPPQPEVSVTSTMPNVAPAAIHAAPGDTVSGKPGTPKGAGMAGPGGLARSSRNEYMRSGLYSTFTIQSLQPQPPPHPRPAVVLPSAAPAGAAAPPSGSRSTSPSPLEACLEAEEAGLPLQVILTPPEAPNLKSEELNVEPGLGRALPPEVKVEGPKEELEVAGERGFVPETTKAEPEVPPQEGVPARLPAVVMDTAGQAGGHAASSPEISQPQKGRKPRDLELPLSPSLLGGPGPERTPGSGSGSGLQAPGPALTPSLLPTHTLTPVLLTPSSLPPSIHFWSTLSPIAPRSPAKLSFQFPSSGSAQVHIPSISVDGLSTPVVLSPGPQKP
How it was run: as §1

GABPA = molecular target: T3, GABPA (Homo sapiens, UniProt Q06546 1-454); conditions: protein: recombinant; tags: N-terminal GST; dsDNA, one strand shown
T3 sequence: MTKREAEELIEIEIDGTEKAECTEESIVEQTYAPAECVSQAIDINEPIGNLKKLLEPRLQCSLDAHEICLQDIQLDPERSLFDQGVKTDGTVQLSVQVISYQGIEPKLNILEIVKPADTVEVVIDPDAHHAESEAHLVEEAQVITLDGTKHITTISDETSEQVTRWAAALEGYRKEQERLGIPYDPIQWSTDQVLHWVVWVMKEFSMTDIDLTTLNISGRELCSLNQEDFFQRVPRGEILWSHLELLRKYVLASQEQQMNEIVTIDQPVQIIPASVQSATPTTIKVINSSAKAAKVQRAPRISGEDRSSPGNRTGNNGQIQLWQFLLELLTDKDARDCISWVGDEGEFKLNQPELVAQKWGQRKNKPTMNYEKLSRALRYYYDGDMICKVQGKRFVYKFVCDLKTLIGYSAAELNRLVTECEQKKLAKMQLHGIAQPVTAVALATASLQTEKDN
How it was run: as §1

ERG = molecular target: T4, ERG (Homo sapiens, UniProt P11308 1-479); conditions: protein: recombinant; tags: N-terminal GST; dsDNA, one strand shown
T4 sequence: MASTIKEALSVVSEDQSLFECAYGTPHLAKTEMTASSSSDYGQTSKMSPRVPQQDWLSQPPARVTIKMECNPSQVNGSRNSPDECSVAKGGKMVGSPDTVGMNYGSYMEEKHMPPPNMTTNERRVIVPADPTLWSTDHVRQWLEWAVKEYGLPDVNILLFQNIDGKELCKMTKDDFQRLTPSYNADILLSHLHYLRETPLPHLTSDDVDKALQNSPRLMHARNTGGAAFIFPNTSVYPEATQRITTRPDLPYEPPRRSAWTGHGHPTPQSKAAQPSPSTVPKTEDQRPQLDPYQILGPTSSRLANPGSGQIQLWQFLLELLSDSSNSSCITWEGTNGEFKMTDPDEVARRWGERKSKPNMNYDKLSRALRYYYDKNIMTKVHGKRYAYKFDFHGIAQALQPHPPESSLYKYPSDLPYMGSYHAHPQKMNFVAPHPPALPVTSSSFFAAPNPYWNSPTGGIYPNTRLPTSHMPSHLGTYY
How it was run: as §1

ELF1 = ELF1 (Homo sapiens, UniProt P32519 1-619); conditions: protein: recombinant; tags: N-terminal GST; dsDNA, one strand shown
How it was run: as §1

EHF = molecular target: T5, EHF (Homo sapiens, UniProt Q9NZC4 1-300); conditions: protein: recombinant; tags: N-terminal GST; dsDNA, one strand shown
T5 sequence: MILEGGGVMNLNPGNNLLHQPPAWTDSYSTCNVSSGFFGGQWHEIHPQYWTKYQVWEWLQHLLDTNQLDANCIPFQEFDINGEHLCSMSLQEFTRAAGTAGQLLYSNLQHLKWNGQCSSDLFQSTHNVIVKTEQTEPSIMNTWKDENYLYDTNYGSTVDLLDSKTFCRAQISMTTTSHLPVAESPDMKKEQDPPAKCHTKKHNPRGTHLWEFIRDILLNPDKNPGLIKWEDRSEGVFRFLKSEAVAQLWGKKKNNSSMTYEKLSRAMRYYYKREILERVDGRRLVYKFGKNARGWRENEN
How it was run: as §1

SPI1 = SPI1 (Homo sapiens, UniProt P17947 1-270); conditions: protein: recombinant; tags: N-terminal GST; dsDNA, one strand shown
How it was run: as §1

SPIB = SPIB (Homo sapiens, UniProt Q01892 1-262); conditions: protein: recombinant; tags: N-terminal GST; dsDNA, one strand shown
How it was run: as §1

ELK3 = molecular target: T6, ELK3 (Homo sapiens, UniProt P41970 1-407); conditions: protein: recombinant; tags: N-terminal GST; dsDNA, one strand shown
T6 sequence: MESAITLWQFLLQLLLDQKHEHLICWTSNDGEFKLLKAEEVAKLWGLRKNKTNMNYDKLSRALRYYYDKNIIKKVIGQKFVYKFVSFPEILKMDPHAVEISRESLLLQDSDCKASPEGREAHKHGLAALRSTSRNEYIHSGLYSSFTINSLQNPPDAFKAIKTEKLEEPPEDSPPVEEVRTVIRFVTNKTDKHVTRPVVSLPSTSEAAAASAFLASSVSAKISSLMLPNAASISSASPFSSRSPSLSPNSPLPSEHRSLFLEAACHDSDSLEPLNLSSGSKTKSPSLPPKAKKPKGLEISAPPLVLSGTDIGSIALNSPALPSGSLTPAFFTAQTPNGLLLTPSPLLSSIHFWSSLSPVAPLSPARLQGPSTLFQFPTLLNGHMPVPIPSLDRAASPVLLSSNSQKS
How it was run: as §1

FEV = molecular target: T7, FEV (Homo sapiens, UniProt Q99581 1-238); conditions: protein: recombinant; tags: N-terminal GST; dsDNA, one strand shown
T7 sequence: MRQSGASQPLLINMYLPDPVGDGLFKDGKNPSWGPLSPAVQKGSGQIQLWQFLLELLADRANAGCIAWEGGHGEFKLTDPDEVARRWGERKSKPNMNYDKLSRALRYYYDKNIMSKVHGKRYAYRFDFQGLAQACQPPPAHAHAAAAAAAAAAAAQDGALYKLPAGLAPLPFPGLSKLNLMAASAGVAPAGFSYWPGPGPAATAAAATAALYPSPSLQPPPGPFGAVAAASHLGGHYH
How it was run: as §1

ETV5 = ETV5 (Homo sapiens, UniProt P41161 1-510); conditions: protein: recombinant; tags: N-terminal GST; dsDNA, one strand shown
How it was run: as §1

HSF1 = HSF1 (Homo sapiens, UniProt Q00613 1-529); conditions: protein: recombinant; tags: N-terminal GST; chain copies: 3; dsDNA, one strand shown
How it was run: as §1

SPIC = molecular target: T8, SPIC (Homo sapiens, UniProt Q8N5J4 1-248); conditions: protein: recombinant; tags: N-terminal GST; dsDNA, one strand shown
T8 sequence: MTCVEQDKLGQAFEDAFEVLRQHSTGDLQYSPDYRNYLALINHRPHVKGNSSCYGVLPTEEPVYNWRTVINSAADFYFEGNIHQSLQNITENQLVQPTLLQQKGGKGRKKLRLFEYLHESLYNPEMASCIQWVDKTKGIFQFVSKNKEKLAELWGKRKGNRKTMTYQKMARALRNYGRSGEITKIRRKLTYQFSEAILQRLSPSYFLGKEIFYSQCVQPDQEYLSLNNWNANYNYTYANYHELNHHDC
How it was run: as §1

ELF4 = ELF4 (Homo sapiens, UniProt Q99607 1-663); conditions: protein: recombinant; tags: N-terminal GST; dsDNA, one strand shown
How it was run: as §1

ELK4 = molecular target: T9, ELK4 (Homo sapiens, UniProt P28324-2 1-405); conditions: protein: recombinant; tags: N-terminal GST; dsDNA, one strand shown
T9 sequence: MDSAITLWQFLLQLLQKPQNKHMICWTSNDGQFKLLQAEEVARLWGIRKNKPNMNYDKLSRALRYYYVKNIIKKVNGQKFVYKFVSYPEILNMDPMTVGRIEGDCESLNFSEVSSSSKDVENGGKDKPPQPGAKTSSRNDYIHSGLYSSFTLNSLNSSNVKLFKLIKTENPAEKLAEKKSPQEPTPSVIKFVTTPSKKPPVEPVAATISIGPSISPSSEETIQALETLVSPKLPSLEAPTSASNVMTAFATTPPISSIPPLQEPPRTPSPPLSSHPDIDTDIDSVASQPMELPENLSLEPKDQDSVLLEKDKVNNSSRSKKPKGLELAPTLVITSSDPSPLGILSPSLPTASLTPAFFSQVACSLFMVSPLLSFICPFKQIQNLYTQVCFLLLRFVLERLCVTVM
How it was run: as §1

ETV2 = molecular target: T10, ETV2 (Homo sapiens, UniProt O00321 1-342); conditions: protein: recombinant; tags: N-terminal GST; dsDNA, one strand shown
T10 sequence: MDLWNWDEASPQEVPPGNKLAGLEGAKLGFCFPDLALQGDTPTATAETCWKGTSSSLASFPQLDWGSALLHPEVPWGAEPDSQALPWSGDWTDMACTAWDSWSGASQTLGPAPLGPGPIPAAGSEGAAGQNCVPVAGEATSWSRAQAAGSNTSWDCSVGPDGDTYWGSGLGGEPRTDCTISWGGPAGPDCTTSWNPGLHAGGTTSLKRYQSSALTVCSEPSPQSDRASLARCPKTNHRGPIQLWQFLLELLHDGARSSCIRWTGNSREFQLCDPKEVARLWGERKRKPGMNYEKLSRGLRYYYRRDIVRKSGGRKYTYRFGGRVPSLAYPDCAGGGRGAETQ
How it was run: as §1

ELF3 = molecular target: T11, ELF3 (Homo sapiens, UniProt P78545 1-371); conditions: protein: recombinant; tags: N-terminal GST; dsDNA, one strand shown
T11 sequence: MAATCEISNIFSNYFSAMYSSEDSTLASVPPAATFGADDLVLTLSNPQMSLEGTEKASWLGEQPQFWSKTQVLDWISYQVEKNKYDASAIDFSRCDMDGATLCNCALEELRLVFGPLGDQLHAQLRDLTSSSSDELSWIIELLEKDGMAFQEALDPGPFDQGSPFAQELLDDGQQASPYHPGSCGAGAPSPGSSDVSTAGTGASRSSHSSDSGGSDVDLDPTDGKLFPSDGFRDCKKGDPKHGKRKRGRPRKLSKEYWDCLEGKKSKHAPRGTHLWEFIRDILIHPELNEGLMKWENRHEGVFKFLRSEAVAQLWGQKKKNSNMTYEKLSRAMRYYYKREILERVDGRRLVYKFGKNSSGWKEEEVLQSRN
How it was run: as §1

CRX = CRX (Homo sapiens, UniProt O43186 1-299); conditions: protein: recombinant; tags: N-terminal GST; dsDNA, one strand shown
How it was run: as §1

ETV1 = ETV1 (Homo sapiens, UniProt P50549 1-477); conditions: protein: recombinant; tags: N-terminal GST; dsDNA, one strand shown
How it was run: as §1

Sequence of ETV5 (P41161 whole entry): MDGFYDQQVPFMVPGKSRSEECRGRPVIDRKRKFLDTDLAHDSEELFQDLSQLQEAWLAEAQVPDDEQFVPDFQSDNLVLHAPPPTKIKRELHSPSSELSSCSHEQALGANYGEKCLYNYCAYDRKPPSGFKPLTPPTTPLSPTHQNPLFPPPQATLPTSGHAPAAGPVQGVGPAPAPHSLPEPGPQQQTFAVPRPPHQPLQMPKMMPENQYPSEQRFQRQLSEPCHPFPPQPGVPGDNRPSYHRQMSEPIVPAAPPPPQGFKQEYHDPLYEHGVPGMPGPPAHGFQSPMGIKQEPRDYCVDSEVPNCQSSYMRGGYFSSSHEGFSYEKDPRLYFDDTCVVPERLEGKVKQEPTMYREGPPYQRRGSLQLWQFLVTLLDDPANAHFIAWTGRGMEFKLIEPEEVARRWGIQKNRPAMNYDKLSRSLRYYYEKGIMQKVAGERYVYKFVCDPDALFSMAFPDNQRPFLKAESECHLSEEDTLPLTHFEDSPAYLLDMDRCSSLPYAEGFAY
Sequence of SPIB (Q01892 whole entry): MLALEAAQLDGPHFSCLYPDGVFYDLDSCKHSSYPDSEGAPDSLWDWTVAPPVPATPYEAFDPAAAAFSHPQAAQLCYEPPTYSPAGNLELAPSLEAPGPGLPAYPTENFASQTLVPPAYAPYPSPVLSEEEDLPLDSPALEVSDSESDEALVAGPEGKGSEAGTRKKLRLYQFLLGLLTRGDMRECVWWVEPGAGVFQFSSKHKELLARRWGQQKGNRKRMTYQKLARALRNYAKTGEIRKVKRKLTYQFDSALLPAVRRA
Sequence of ELF4 (Q99607 whole entry): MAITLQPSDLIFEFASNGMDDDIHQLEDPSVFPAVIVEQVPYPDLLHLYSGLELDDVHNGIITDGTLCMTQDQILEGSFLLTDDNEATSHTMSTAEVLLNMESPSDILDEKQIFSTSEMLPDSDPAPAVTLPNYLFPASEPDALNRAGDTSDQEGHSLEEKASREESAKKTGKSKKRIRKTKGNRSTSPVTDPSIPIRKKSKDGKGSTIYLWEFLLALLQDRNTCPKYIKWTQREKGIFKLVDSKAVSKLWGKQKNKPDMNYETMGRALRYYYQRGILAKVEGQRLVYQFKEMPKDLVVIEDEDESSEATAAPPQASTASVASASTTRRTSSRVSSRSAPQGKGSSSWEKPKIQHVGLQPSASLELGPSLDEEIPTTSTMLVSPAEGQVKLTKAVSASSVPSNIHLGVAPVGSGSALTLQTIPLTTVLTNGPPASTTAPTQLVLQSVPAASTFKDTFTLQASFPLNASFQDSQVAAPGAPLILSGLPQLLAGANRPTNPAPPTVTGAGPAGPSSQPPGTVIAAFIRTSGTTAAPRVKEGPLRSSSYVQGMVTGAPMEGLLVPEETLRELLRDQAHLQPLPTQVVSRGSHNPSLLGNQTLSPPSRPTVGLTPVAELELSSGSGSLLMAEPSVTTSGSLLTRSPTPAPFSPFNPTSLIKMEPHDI
Sequence of ELF1 (P32519 whole entry): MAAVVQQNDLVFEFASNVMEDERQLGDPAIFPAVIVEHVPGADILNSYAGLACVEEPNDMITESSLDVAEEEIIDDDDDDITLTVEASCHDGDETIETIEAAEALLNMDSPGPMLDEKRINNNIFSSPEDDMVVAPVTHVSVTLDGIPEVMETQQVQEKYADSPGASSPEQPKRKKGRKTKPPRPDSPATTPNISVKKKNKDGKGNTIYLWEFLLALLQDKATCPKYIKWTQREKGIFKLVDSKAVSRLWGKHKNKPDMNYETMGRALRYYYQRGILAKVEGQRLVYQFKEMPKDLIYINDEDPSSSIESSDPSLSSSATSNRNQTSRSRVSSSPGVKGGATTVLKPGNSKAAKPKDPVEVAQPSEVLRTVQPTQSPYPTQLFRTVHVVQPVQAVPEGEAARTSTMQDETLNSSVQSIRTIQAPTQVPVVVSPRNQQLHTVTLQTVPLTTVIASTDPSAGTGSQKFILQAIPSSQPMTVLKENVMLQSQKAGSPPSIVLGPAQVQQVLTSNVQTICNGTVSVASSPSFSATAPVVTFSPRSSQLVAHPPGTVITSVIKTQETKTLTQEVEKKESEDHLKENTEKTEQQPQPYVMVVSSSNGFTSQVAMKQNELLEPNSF
Sequence of ETV1 (P50549 whole entry): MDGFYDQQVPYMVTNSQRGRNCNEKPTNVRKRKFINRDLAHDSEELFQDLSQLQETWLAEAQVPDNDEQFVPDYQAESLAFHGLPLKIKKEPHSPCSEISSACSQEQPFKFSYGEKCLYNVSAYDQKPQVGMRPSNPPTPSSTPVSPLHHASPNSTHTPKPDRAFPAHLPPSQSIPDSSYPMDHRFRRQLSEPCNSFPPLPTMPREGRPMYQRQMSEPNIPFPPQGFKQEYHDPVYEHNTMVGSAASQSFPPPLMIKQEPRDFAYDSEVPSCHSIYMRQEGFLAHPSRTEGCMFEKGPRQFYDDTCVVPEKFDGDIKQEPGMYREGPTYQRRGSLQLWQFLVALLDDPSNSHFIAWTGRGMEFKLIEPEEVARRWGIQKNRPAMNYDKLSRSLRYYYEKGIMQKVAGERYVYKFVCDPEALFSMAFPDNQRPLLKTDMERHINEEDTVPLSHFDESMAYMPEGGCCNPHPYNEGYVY
Sequence of CRX (O43186 whole entry): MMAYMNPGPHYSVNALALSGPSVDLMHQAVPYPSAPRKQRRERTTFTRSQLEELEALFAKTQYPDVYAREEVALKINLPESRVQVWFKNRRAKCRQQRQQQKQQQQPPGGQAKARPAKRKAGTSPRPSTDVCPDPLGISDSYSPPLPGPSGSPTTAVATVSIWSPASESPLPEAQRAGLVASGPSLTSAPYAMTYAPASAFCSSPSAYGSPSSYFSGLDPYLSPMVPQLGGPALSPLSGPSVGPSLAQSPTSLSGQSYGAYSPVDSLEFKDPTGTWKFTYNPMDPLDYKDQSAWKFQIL
Sequence of HSF1 (Q00613 whole entry): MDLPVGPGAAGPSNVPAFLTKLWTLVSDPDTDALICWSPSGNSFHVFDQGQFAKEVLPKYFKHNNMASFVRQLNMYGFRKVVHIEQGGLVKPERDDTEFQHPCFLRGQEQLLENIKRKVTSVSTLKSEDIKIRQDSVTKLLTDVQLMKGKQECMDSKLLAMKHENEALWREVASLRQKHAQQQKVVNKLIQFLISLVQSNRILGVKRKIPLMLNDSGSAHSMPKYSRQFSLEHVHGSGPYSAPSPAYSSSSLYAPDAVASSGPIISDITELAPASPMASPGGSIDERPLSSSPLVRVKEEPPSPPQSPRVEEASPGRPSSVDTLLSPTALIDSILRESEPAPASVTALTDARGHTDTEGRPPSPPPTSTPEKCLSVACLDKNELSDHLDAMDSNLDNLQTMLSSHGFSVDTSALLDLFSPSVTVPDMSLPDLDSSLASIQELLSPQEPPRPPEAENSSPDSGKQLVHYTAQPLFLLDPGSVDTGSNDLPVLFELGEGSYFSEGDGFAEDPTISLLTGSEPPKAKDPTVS

AACGCT
binding signal (FLI1): 1.16 fold enrichment (6-mer frequency, TF over GST control)
binding signal (ELK1): 1.22 fold enrichment (6-mer frequency, TF over GST control)
binding signal (GABPA): 1.22 fold enrichment (6-mer frequency, TF over GST control)
binding signal (ERG): 1.19 fold enrichment (6-mer frequency, TF over GST control)
binding signal (ELF1): 1.27 fold enrichment (6-mer frequency, TF over GST control)
binding signal (EHF): 1.23 fold enrichment (6-mer frequency, TF over GST control)
binding signal (SPI1): 1.17 fold enrichment (6-mer frequency, TF over GST control)
binding signal (SPIB): 1.21 fold enrichment (6-mer frequency, TF over GST control)
binding signal (ELK3): 1.2 fold enrichment (6-mer frequency, TF over GST control)
binding signal (FEV): 1.18 fold enrichment (6-mer frequency, TF over GST control)
binding signal (ETV5): 1.23 fold enrichment (6-mer frequency, TF over GST control)
binding signal (HSF1): 1.06 fold enrichment (6-mer frequency, TF over GST control)
binding signal (SPIC): 1.26 fold enrichment (6-mer frequency, TF over GST control)
binding signal (ELF4): 1.27 fold enrichment (6-mer frequency, TF over GST control)
binding signal (ELK4): 1.22 fold enrichment (6-mer frequency, TF over GST control)
binding signal (ETV2): 1.24 fold enrichment (6-mer frequency, TF over GST control)
binding signal (ELF3): 1.14 fold enrichment (6-mer frequency, TF over GST control)
binding signal (CRX): 1.17 fold enrichment (6-mer frequency, TF over GST control)
binding signal (ETV1): 1.2 fold enrichment (6-mer frequency, TF over GST control)
